The results in this text go back to PubChem BioAssay (Tox21).

Inconclusive results are not listed. A number with no mark means an inactive call. Activity calls are given as the source filed them. Calls come from the whole dose curve.
% is set by controls: 0 for no effect and ±100 for the full control effect.

The nature of the test: qHTS assay to identify small molecule antagonists of the estrogen receptor alpha (ER-alpha) signaling pathway - cell viability counter screen (AID 743074).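 Note: HEK293 cells carrying ER-alpha-UAS-bla reporter stimulated with 17beta-estradiol; nearly all actives have a fitted effect of over 45% in size.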 To be noted: ERalpha-bla HEK293 viability, CellTiter-Glo luminescence, 18 h; series mostly up to 69.4 µM; activity, negative = cytotoxicity: at the top concentration. For orientation: In qHTS, concentration-response curves come from the screen itself.
`C=N[C@@H](C(=O)N[C@@H]1C(=O)N2[C@@H]1SC(C)(C)[C@@H]2C(=O)O)c1ccccc1`: the “activity, negative = cytotoxicity” value is 18%. Same read-out and setting: the value for `O=C(O)/C=C/C(=O)Nc1ccc(S(=O)(=O)Nc2nccs2)cc1` was 15.6%; that for `O=c1[nH]c(=O)n([C@H]2C[C@H](O)[C@@H](CO)O2)cc1/C=C/Br` was 17.9%; that for `C[C@H](O)CN(C)C` was -6.92%.

In the case of `O=C1CC[C@@H](C(=O)N[C@H]2C[C@@H]2c2ccccc2)N1`, the “activity, negative = cytotoxicity” value is -17.2%.

As for `CC(C)C[C@H](NC(=O)[C@@H](COC(C)(C)C)NC(=O)[C@H](Cc1ccc(O)cc1)NC(=O)[C@H](CO)NC(=O)[C@H](Cc1c[nH]c2ccccc12)NC(=O)[C@H](Cc1cnc[nH]1)NC(=O)[C@@H]1CCC(=O)N1)C(=O)N[C@@H](CCCN=C(N)N)C(=O)N1CCC[C@H]1C(=O)NNC(N)=O`, the Potency entry was “inactive”.

Turning to `NC[C@H]1O[C@H](O[C@H]2[C@H](O)[C@@H](O[C@H]3O[C@H](CO)[C@@H](O)[C@H](N)[C@H]3O)[C@H](N)C[C@@H]2N)[C@H](N)C[C@@H]1O`, the “activity, negative = cytotoxicity” value was -8.08% [at 32.6 µM]. Same read-out and setting: the result for `FC(F)(F)COCC(F)(F)F` reads 15.2%; that for `NCC[C@H](O)C(=O)N[C@@H]1C[C@H](N)[C@@H](O[C@H]2O[C@H](CN)CC[C@H]2N)[C@H](O)[C@H]1O[C@H]1O[C@H](CO)[C@@H](O)[C@H](N)[C@H]1O`, 15.1%; that for `CC(C)Cc1ccc([C@H](C)C(=O)O)cc1`, 25.8%. On to `O=P(O)(O)C(O)(Cn1ccnc1)P(=O)(O)O`, for which the “activity, negative = cytotoxicity” value was 14.5%. On the same count and under the same terms, the value for `NCC(O)CC(=O)O` (configuration not stated) was -11.5%; that for `CNCC(=O)N[C@@H](CCCN=C(N)N)C(=O)N[C@H](C(=O)N[C@@H](Cc1ccc(O)cc1)C(=O)N[C@H](C(=O)N[C@@H](Cc1cnc[nH]1)C(=O)N1CCC[C@H]1C(=O)N[C@@H](C)C(=O)O)C(C)C)C(C)C` was 27.3%; that for `CCC(NC(C)C)C(O)c1ccc(O)c(O)c1` (configuration not stated) was 7.01%. Same read-out and setting: the result for `CCCOC(=O)c1ccc(O)cc1` reads 12.7%; that for `CC12CCC(C[N+](C)(CCC[N+](C)(C)C)C1)C2(C)C` (configuration not stated), -4.44%. On the same count and under the same terms, the result for `COc1ccc(/C=N/NC(=O)c2ccncc2)c(C(=O)O)c1OC` reads 8.31%.

In the case of `O=C1[O][Bi][O]c2ccccc21`, the “activity, negative = cytotoxicity” value was -8.26%. On the same count and under the same terms, the value for `CC(=NCc1ccccc1)c1ccccc1O` was 3.84%. Same read-out and setting: the value for `C[C@H](NCCc1ccc(O)cc1)[C@H](O)c1ccc(O)cc1` was 15.4%; that for `CCCC(CCC)C(=O)OC1C[C@H]2CC[C@@H](C1)[N+]2(C)C` (some centres not stated) was 15.8%.

Consider `CC(C)(S)C(=O)N[C@@H](CS)C(=O)O`, for which the Potency entry was “inactive”.

Take `NC(=O)[C@H]1O[C@@H](O)[C@H](O)[C@@H](O)[C@@H]1O`: the “activity, negative = cytotoxicity” value is 10.2%. On to `CCCCCCCCCCCCCC(=O)OCC(COP(=O)([O-])OCC[N+](C)(C)C)OC(=O)CCCCCCCCCCCCC` (configuration not stated), for which the “activity, negative = cytotoxicity” value was 19.8%. Same read-out and setting: the value for `CCN(CC)C(=O)c1cccnc1` was -6.14%; that for `CC(C)(COP(=O)(O)OP(=O)(O)OC[C@H]1O[C@@H](n2cnc3c(N)ncnc32)[C@H](O)[C@@H]1OP(=O)(O)O)C(O)C(=O)NCCC(=O)NCCS` (some centres not stated) was -21.3%; that for `NC(=S)NS(=O)(=O)c1ccc(N)cc1` was 14.5%. Still for that read-out and setting: the result for `c1ccc2cc3c4ccccc4c4ccccc4c3cc2c1` reads -7.2% [at 79.1 µM].

As for `C[S+](CC[C@H](N)C(=O)O)C[C@H]1O[C@@H](n2cnc3c(N)ncnc32)[C@H](O)[C@@H]1O` (some centres not stated), the Potency result was “inactive”. `CC(C)(C)C(=O)OCC(=O)[C@H]1CC[C@H]2[C@@H]3CCC4=CC(=O)CC[C@]4(C)[C@H]3CC[C@]12C`: the “activity, negative = cytotoxicity” value is 11.3%. Regarding `CC(=O)Nc1ccc(OC(C)=O)cc1`, the “activity, negative = cytotoxicity” value was 10.8%. `C=CC(N)CCC(=O)O` (configuration not stated): the “activity, negative = cytotoxicity” value was 15.1%. `Cc1c(N)nc([C@H](CC(N)=O)NC[C@H](N)C(N)=O)nc1C(=O)N[C@H](C(=O)N[C@H](C)[C@@H](O)[C@H](C)C(=O)N[C@H](C(=O)NCCc1nc(-c2nc(C(=O)NCCCCN=C(N)N)cs2)cs1)[C@@H](C)O)[C@@H](O[C@@H]1O[C@@H](CO)[C@@H](O)[C@H](O)[C@@H]1O[C@H]1O[C@H](CO)[C@@H](O)[C@H](OC(N)=O)[C@@H]1O)c1cnc[nH]1`: the Potency result was “inactive”.

Take `CCOC(=O)COc1ccc2c(=O)cc(-c3ccccc3)oc2c1`: the Potency result was “inactive”.

With `CO/N=C(\C(=O)N[C@@H]1C(=O)N2C(C(=O)[O-])=C(C[n+]3ccc(N)n3CCO)CS[C@H]12)c1csc(N)n1`, the “activity, negative = cytotoxicity” value was -11.1%. As to `NC(=O)CC[C@@H]1NC(=O)[C@H](Cc2ccccc2)NC(=O)[C@H](Cc2ccc(O)cc2)NC(=O)[C@@H](N)CSSC[C@@H](C(=O)N2CCC[C@H]2C(=O)N[C@@H](CCCN=C(N)N)C(=O)NCC(N)=O)NC(=O)[C@H](CC(N)=O)NC1=O`, the Potency entry is “inactive”. Still for that read-out and setting: the value for `Cc1onc(-c2c(F)cccc2Cl)c1C(=O)N[C@@H]1C(=O)N2[C@@H]1SC(C)(C)[C@@H]2C(=O)O` was “inactive”.
